# Measurements from publication PMC5700166.
# Numbering of substitutions follows the chain as printed.
# Key:
# Assay in all cases: protein-binding microarray (PBM); PBM: ~300 nM protein, 6 mM HEPES pH 7.8, 80 mM KCl, 0.5 mM EDTA, 0.5 mM EGTA, 6% glycerol, 35 ng/ul poly-dIdC, 1% milk, 1 h, room temperature; Ap Aiptasia and Nv Nematostella (sea anemones) / Co Capsaspora / Aq Amphimedon (sponge) / Dm Drosophila / Hu human; RHD is the Rel homology domain; high values mean tight binding
# Settings in all cases: dsDNA, one strand shown
# [1] = molecular target: T1, GST-Ap-NF-kB RHD (Exaiptasia pallida (Aiptasia), UniProt A0A913YAJ5 2-422)
# T1 sequence: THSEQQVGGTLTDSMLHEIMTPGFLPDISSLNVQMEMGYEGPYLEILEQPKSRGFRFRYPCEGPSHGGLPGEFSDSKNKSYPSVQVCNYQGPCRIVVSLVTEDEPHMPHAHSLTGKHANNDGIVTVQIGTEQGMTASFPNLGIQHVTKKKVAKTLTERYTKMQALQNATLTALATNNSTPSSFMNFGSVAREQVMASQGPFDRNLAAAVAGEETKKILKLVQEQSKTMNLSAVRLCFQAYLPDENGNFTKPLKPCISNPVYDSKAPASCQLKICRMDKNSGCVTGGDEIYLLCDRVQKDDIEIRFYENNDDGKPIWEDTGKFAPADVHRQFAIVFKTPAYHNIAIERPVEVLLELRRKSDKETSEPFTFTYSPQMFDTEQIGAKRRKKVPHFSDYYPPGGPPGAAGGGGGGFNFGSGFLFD
# [2] = molecular target: T2, GST-Nv-NF-kB (Cys allele) (Nematostella vectensis, UniProt E5G601 2-411)
# T2 sequence: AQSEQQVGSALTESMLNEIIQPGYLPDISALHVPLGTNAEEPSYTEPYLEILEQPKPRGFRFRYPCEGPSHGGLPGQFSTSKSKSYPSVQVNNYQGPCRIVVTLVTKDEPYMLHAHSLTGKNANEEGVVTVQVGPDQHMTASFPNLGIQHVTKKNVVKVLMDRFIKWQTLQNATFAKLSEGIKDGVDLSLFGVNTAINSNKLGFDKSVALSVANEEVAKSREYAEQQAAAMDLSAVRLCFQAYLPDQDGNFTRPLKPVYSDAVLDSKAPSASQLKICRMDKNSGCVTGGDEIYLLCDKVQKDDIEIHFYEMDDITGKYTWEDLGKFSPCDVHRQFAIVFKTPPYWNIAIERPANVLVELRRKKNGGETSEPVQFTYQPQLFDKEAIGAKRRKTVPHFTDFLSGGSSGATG
# [3] = molecular target: T3, GST-Nv-NF-kB (Ser allele) (Nematostella vectensis, UniProt A7UNT2 2-411)
# T3 sequence: T2 sequence with Q21R, C66S, S207N, E215Q, V217A, E225K, A268E, D399E
# [4] = molecular target: T4, GST-Co-NF-kB (Capsaspora owczarzaki, UniProt F1ARL5 200-546)
# T4 sequence: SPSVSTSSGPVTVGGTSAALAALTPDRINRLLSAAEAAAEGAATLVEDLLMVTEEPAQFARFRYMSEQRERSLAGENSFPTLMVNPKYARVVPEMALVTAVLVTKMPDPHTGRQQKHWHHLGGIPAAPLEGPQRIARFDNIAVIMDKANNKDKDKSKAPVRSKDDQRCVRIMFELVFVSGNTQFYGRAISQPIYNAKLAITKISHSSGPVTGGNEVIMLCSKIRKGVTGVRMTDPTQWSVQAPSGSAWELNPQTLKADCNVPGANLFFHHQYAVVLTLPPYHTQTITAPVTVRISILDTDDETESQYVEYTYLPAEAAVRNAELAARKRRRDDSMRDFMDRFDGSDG
# [5] = molecular target: T5, GST-Dm-Relish (Drosophila melanogaster, UniProt Q94527 99-473)
# T5 sequence: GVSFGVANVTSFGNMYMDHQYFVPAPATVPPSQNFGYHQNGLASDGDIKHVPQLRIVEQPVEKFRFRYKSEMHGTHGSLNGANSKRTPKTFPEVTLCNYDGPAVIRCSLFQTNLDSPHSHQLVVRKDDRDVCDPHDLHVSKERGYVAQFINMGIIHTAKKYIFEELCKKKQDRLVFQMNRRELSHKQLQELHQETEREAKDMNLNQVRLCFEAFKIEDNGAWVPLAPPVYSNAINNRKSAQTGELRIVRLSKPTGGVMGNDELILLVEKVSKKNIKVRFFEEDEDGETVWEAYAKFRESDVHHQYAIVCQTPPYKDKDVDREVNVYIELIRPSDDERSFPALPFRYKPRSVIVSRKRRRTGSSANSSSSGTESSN
# [6] = molecular target: T6, GST-Aq-NF-kB (Amphimedon queenslandica, UniProt A9Y5G7 2-389)
# T6 sequence: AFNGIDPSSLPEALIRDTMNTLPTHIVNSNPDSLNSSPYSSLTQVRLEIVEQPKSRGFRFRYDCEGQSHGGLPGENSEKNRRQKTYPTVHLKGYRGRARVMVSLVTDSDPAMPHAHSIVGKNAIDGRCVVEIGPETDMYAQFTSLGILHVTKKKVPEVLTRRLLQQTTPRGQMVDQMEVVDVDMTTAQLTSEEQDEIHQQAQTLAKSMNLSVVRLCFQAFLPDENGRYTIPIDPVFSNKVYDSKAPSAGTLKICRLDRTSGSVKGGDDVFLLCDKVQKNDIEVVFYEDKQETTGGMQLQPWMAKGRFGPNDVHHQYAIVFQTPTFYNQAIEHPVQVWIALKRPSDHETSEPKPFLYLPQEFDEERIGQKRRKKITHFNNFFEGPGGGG
# [7] = molecular target: GST-Hu-p50 (Homo sapiens, UniProt P19838 7-356)
# GST-Hu-p50, sequence (P19838 7-356): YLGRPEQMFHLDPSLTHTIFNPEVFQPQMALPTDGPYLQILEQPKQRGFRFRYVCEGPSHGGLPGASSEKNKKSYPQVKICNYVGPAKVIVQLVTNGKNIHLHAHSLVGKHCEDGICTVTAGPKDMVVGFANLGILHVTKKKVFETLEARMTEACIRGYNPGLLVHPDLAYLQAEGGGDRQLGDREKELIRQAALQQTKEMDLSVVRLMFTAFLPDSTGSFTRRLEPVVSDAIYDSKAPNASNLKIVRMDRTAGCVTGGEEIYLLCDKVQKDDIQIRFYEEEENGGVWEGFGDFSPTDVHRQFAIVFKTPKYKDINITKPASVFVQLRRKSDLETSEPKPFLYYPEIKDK
Sequence,binding signal [1] [z-score],binding signal [2] [z-score],binding signal [3] [z-score],binding signal [4] [z-score],binding signal [5] [z-score],binding signal [6] [z-score],binding signal [7] [z-score]
CCGATTAACATCAATTTTCCCCCTGATGTTAATCGGGTCTTGATTCGCTTGACGCTGCTG,7.68,8.57,11.2,12,4.81,6.79,7.47
CCGATTAACATCAGGGGGGAACCTGATGTTAATCGGGTCTTGATTCGCTTGACGCTGCTG,7.52,5.48,6.89,8.57,5.48,6.03,6.02
CCGATTAACATCAGGGGAAATCATGATGTTAATCGGGTCTTGATTCGCTTGACGCTGCTG,7.92,8.72,11.1,7.67,5.47,5.97,6.18
CCGATTAACATCAGGAAAATCCCTGATGTTAATCGGGTCTTGATTCGCTTGACGCTGCTG,5.62,7.7,4.73,2.51,7.08,8.07,5.88
CCGATTAACATCAAGGGGATTTATGATGTTAATCGGGTCTTGATTCGCTTGACGCTGCTG,7.79,9.15,11.3,3.44,8.3,6.25,7.34
CCGATTAACATCAGGCTTTCCCCTGATGTTAATCGGGTCTTGATTCGCTTGACGCTGCTG,6.49,7.29,7.71,4.87,7.38,7.22,4.79
CCGATTAACATCAGGGGAAAACCTGATGTTAATCGGGTCTTGATTCGCTTGACGCTGCTG,9.38,10.6,11.5,7.99,8.9,9.77,6.91
CCGATTAACATCAAAAATACCCCTGATGTTAATCGGGTCTTGATTCGCTTGACGCTGCTG,7.44,8.45,7.96,6.5,7.71,7.5,6.44
CCGATTAACATCAGAGTTCCCCCTGATGTTAATCGGGTCTTGATTCGCTTGACGCTGCTG,7.64,7.87,8.12,8.96,7,6.05,6.39
CCGATTAACATCAGGGAAATACATGATGTTAATCGGGTCTTGATTCGCTTGACGCTGCTG,3.25,4.47,4.73,4.08,8.18,4.87,3.02
CCGATTAACATCAGCGATTCCCCTGATGTTAATCGGGTCTTGATTCGCTTGACGCTGCTG,6.31,6.55,8.57,5.5,3.63,4.44,5.54
CCGATTAACATCAAAATCCCAGGTGATGTTAATCGGGTCTTGATTCGCTTGACGCTGCTG,2.06,1.42,1.85,1.6,5.57,2.06,3.17
CCGATTAACATCAAATGTTCCCCTGATGTTAATCGGGTCTTGATTCGCTTGACGCTGCTG,5.58,6.77,7.62,9.87,5.59,6.21,4.41
CCGATTAACATCACACAACCCCCTGATGTTAATCGGGTCTTGATTCGCTTGACGCTGCTG,5.16,3.73,4.93,2.31,4.91,3.93,4.68
CCGATTAACATCAGAATTTTCCCTGATGTTAATCGGGTCTTGATTCGCTTGACGCTGCTG,4.45,7.42,7.41,5.08,2.3,6.44,5.01
CCGATTAACATCACTGTTTCCCCTGATGTTAATCGGGTCTTGATTCGCTTGACGCTGCTG,5.28,7.06,9.29,7.92,2.5,4.25,4.88
CCGATTAACATCAGGGGAACTTATGATGTTAATCGGGTCTTGATTCGCTTGACGCTGCTG,7.4,8.58,8.41,7.21,7.11,6.48,5.95
CCGATTAACATCAGGGGGGTAAATGATGTTAATCGGGTCTTGATTCGCTTGACGCTGCTG,4.89,4.22,4.83,7.69,4.17,4.53,4.35
CCGATTAACATCAGGGGGACAACTGATGTTAATCGGGTCTTGATTCGCTTGACGCTGCTG,5.19,5.15,4.83,6.16,3.66,4.24,4.46
CCGATTAACATCATGGGGGGAAATGATGTTAATCGGGTCTTGATTCGCTTGACGCTGCTG,6.36,6.46,7.43,9.84,4.25,5.5,6.02
CCGATTAACATCAGGGGGACTACTGATGTTAATCGGGTCTTGATTCGCTTGACGCTGCTG,6.49,4.44,4.46,4.53,6.39,5.25,4.55
CCGATTAACATCAAAGTTTCCCATGATGTTAATCGGGTCTTGATTCGCTTGACGCTGCTG,2.54,4.29,3.82,4.66,2.05,4.32,3.28
CCGATTAACATCAGGGAAGTTTATGATGTTAATCGGGTCTTGATTCGCTTGACGCTGCTG,4.29,4.93,4.78,2.58,3.35,5.26,3.73
CCGATTAACATCACTAGTTTCCCTGATGTTAATCGGGTCTTGATTCGCTTGACGCTGCTG,3.06,3.43,4.61,4.16,1.28,3.03,2.26
